Records with an inconclusive call do not appear. Calls of active or inactive are those of the source. Calls follow the shape of the dose curve; as a rule, active = well fitted inhibition curve with a large enough effect in the repeat runs; inconclusive = weak or mixed curves; inactive = no such curve, though single readings can be large or run the other way.
% is scaled to controls: 0 for no effect and ±100 for the full control effect; potency is read from the fitted curve at half-maximal effect.
Also: nearly all actives have a fitted effect of over 50% in size.

Sequence of Cytochrome P450 1A2 (Homo sapiens) (P05177 whole entry, looked up): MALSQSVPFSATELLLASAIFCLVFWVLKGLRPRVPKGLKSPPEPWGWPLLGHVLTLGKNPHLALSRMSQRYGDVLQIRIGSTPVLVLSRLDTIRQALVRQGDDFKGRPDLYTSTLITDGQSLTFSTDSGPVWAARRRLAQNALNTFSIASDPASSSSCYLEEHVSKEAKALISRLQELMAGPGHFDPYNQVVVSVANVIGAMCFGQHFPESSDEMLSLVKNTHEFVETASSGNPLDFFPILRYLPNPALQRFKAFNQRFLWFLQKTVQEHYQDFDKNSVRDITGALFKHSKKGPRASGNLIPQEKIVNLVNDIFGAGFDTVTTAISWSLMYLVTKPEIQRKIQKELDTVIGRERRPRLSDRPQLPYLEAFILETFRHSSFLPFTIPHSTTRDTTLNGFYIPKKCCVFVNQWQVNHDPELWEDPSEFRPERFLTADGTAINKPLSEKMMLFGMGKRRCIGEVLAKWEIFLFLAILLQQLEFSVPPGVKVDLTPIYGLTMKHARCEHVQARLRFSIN

For one assay, the target named is Cytochrome P450 2C9 (Homo sapiens) (UniProt P11712). Briefly: Cytochrome P450 Family 2 Subfamily C Member 9 (CYP2C9) small molecule antagonists: luciferase reporter qHTS assay (AID 1671198). The conditions noted are these: P450-Glo CYP2C9 enzyme assay, luciferin luminescence; series mostly up to 115 µM; activity change, negative = inhibition: at the top concentration. The procedure, abridged: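 Enzyme-substrate mix preincubated with compound 10 min at room temperature; reaction started with NADPH regeneration solution, 1 h 37C. Luminescent luciferin product read after 20 min detection reagent.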
Sequence of Cytochrome P450 2C9 (Homo sapiens) (P11712 whole entry, looked up): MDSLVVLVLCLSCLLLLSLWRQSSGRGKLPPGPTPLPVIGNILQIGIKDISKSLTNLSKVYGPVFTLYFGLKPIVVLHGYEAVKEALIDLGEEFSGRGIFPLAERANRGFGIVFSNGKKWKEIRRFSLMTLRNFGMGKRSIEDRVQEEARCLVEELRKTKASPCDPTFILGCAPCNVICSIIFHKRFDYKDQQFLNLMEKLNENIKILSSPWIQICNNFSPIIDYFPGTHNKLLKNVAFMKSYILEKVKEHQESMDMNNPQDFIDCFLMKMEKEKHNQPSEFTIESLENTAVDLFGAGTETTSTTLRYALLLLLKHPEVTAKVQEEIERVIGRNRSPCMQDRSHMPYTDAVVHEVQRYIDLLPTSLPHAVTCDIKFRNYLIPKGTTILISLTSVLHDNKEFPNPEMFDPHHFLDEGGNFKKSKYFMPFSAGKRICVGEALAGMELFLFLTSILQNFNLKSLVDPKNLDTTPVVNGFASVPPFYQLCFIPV
For `CCCCCCCC/C=C\CCCCCCCC(=O)OCC`, the Potency was 71 µM (active).

`CC(C)(COC(=O)c1ccccc1)COC(=O)c1ccccc1`: the Potency was 6.33 µM (active).

In the case of `S=C([S-])NCCNC(=S)[S-].[Mn+2]`, the Potency is 11.2 µM (active).

Regarding `CCOC(=O)C(F)(F)F`, the “activity change, negative = inhibition” value is -6.44% (inactive).

For `CCCCCCCN`, the “activity change, negative = inhibition” value is -0.421% (inactive).

As to `CC(C)(C)Cl`, the “activity change, negative = inhibition” value was -0.272% (inactive).

Consider `CC(C)=CCC/C(C)=C/CC/C(C)=C/CO`, for which the Potency is 17.8 µM (active).

Take `CC(C)CC(=O)C1C(=O)c2ccccc2C1=O`: the Potency was 17.8 µM (active).

Take `O=C(CS)Nc1ccccc1`: the Potency is 13.8 µM (active).

As for `NCC(=O)CCC(=O)O`, the “activity change, negative = inhibition” value is -15.7% [at 53 µM] (inactive).

For the compound `CC(=O)OC[C@H]1O[C@@H](n2ncc(=O)[nH]c2=O)[C@H](OC(C)=O)[C@@H]1OC(C)=O`, the “activity change, negative = inhibition” value is -1.19% [at 53 µM] (inactive).

With `Cc1nn(C)c(Oc2ccccc2)c1/C=N/OCc1ccc(C(=O)OC(C)(C)C)cc1`, the Potency is 2.83 µM (active).

As to `O=S(=O)(Oc1ccc(Cl)cc1)c1ccccc1`, the Potency is 31.7 µM (active).

With `CCO[C@H](Cc1ccc(OCCc2ccc(OS(C)(=O)=O)cc2)cc1)C(=O)O`, the “activity change, negative = inhibition” value is -7.12% [at 53 µM] (inactive).

For the compound `CCn1cc(C(=O)O)c(=O)c2cnc(N3CCNCC3)nc21`, the “activity change, negative = inhibition” value was 2.82% [at 53 µM] (inactive).

Consider `Cc1cccc(C)c1NC(=O)CN(CC(=O)O)CC(=O)O`, for which the “activity change, negative = inhibition” value was -2.94% [at 53 µM] (inactive).

Turning to `COc1ccc2cccc(CCNC(C)=O)c2c1`, the Potency is 15.5 µM (active).

As for `O=C(NCC1CN(c2ccc(N3CCOCC3=O)cc2)C(=O)O1)c1ccc(Cl)s1` (stereo not drawn), the Potency was 9.77 µM (active).

`CCO[Si](CCCCl)(OCC)OCC`: the Potency is 35.3 µM (active).

For `CCCCC/C=C\C/C=C\CCCCCCCC(=O)NC(C)c1ccccc1` (stereo not drawn), the Potency is 2.45 µM (active).

For `Brc1c2ccccc2c(Br)c2ccccc12`, the activity change, negative = inhibition was -3.76% [at 10.5 µM] (inactive).

With `Cc1cccc(C)c1OCC(=O)N[C@@H](Cc1ccccc1)[C@@H](O)C[C@H](Cc1ccccc1)NC(=O)[C@H](C(C)C)N1CCCNC1=O`, the Potency was 13.8 µM (active).

`COc1cc(Cl)c(OC)cc1N`: the Potency is 35.6 µM (active).

Take `C=CC(=O)OCCOCCOC(=O)C=C`: the “activity change, negative = inhibition” value was -9.07% (inactive).

Turning to `Cc1[nH]c(C)c(Cl)c(=O)c1Cl`, the activity change, negative = inhibition is 23.2% [at 23.6 µM] (inactive).

With `CCCn1cnc2c1c(=O)n(CCCCC(C)=O)c(=O)n2C`, the “activity change, negative = inhibition” value was -0.281% [at 53 µM] (inactive).

Another assay concerns the target Cytochrome P450 1A2 (Homo sapiens) (UniProt P05177). The assay is described as follows: Cytochrome P450 Family 1 Subfamily A Member 2 (CYP1A2) small molecule antagonists: luciferase reporter qHTS assay (AID 1671199). The conditions noted are these: P450-Glo CYP1A2 enzyme, luciferin luminescence, 1 h; series mostly up to 53 µM; activity change, negative = inhibition: at the top concentration. In short, it runs like this: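 Luminescence readout (relative luminescence units) after luciferin detection reagent, 20 min RT. Preceded by 1 h room-temperature CYP1A2 reaction with NADPH regeneration solution following 10 min compound preincubation with enzyme and proluciferin substrate. Furafylline positive control.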
In general terms: A reporter such as luciferase makes a cellular process visible.
As to `CC(C)(COC(=O)c1ccccc1)COC(=O)c1ccccc1`, the Potency is 39.9 µM (active).

Regarding `S=C([S-])NCCNC(=S)[S-].[Mn+2]`, the Potency is 25.2 µM (active).

As for `CCOC(=O)C(F)(F)F`, the “activity change, negative = inhibition” value is -22.2% [at 115 µM] (inactive).

In the case of `c1ccc(-c2ccccn2)nc1`, the Potency is 71 µM (active).

In the case of `CC(C)(C)Cl`, the “activity change, negative = inhibition” value was -18.4% [at 115 µM] (inactive).

For `CC(C)=CCC/C(C)=C/CC/C(C)=C/CO`, the Potency is 28.3 µM (active).

On to `CC(C)CC(=O)C1C(=O)c2ccccc2C1=O`, for which the Potency is 35.6 µM (active).

With `Nc1cccc(S(=O)(=O)c2cccc(N)c2)c1`, the “activity change, negative = inhibition” value is -14.7% [at 115 µM] (inactive).

As to `NCC(=O)CCC(=O)O`, the “activity change, negative = inhibition” value is -15.9% (inactive).

With `CC(=O)OC[C@H]1O[C@@H](n2ncc(=O)[nH]c2=O)[C@H](OC(C)=O)[C@@H]1OC(C)=O`, the “activity change, negative = inhibition” value is 14% (inactive).

Regarding `O=S(=O)(Oc1ccc(Cl)cc1)c1ccccc1`, the Potency was 5.64 µM (active).

As for `CCO[C@H](Cc1ccc(OCCc2ccc(OS(C)(=O)=O)cc2)cc1)C(=O)O`, the “activity change, negative = inhibition” value was 3.79% (inactive).

Turning to `CCn1cc(C(=O)O)c(=O)c2cnc(N3CCNCC3)nc21`, the “activity change, negative = inhibition” value was 10.8% (inactive).

As for `O=C(O)c1ccc(-n2nc(-c3ccccc3O)nc2-c2ccccc2O)cc1`, the “activity change, negative = inhibition” value was 4.71% (inactive).

Turning to `COc1ccc2cccc(CCNC(C)=O)c2c1`, the Potency is 4.9 µM (active).

On to `CCO[Si](CCCCl)(OCC)OCC`, for which the “activity change, negative = inhibition” value was -4.51% [at 115 µM] (inactive).

For `CCCCC/C=C\C/C=C\CCCCCCCC(=O)NC(C)c1ccccc1` (stereo not drawn), the “activity change, negative = inhibition” value is -11.5% (inactive).

With `Brc1c2ccccc2c(Br)c2ccccc12`, the Potency was 0.719 µM (active).

As to `Cc1cccc(C)c1OCC(=O)N[C@@H](Cc1ccccc1)[C@@H](O)C[C@H](Cc1ccccc1)NC(=O)[C@H](C(C)C)N1CCCNC1=O`, the “activity change, negative = inhibition” value was -1.34% (inactive).

Regarding `COc1cc(Cl)c(OC)cc1N`, the Potency was 5.03 µM (active).

As for `Cc1[nH]c(C)c(Cl)c(=O)c1Cl`, the “activity change, negative = inhibition” value was 9.02% [at 23.6 µM] (inactive).

Take `Cc1ccc(C(=O)Oc2ccc(C(O)CNC(C)(C)C)cc2OC(=O)c2ccc(C)cc2)cc1` (stereo not drawn): the “activity change, negative = inhibition” value was -21.6% (inactive).

The values above are taken from PubChem BioAssay (Tox21).
